The record followed here is PubChem BioAssay (NCI).

The assay relates to MDA-MB-468 breast. Kind of assay: NCI-60 one-dose screen, 48 h (100 = growth as untreated, 0 = no growth, -100 = all killed). The settings on record: 10 µM unless noted.

SMILES strings stand for the structures. About 83,000 compounds went through this panel and 20% of them were active in at least one assay; those are over-represented in the sample as a whole.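 Testing used 96-well plates and a 48-hour single-concentration exposure. Example: -40 means 40% of the starting cells died.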 Active and inactive are the calls of the source. How the source made its calls: active means growth percent below 10; inactive means the rest.

Take `C=C(C)[C@@H]1CC[C@]2(C(=O)O)CC[C@]3(C)[C@H](CC[C@@H]4[C@@]5(C)CCC(NC(=O)c6cccc(OC(C)=O)c6OC(C)=O)C(C)(C)[C@@H]5CC[C@]43C)[C@@H]12` (stereo partly specified): the growth was -5.31% (active).

On to `Cc1nc2c(c(-c3ccccc3)n1)Cc1c(ccc3ccccc13)O2`, for which the growth is 90.5% (inactive). As to `NCCCN(CCCN)CCCNCc1c2ccccc2c(CNCCCN(CCCN)CCCN)c2ccccc12`, the growth was 83.4% (inactive).

Regarding `O=C1C=CC(=O)N1CCCCCCCCCCN1C(=O)C=CC1=O`, the growth is 70.9% (inactive). For `C/C(=N\O)c1ccccn1`, the growth was 97.6% (inactive).

Regarding `COc1ccc(-c2nc3c(c(-c4ccc(Cl)cc4)nn3-c3ccccc3)c(-c3ccc(O)cc3)c2C#N)cc1`, the growth is 54.8% (inactive).

With `COC(=O)c1ccc(CSc2nnc(-c3ccncc3)o2)cc1`, the growth was 115% (inactive). Under `CC(C)c1ccc(-c2cnc3nonc3n2)cc1` stands 21% (inactive). Under `CCCC[n+]1c(/C=C\c2c(OC)cc(OC)cc2OC)ccc2ccccc21` stands -31% (active); under `O=C(CSc1nnc(-c2ccc(NC(=O)c3cccnc3)cc2)o1)N[C@@H](Cc1ccc(O)cc1)C(=O)O`, 110% (inactive); under `CCOC(=O)/C=C1\S/C(=N\Nc2cc(=O)[nH]c3ccccc23)N(c2ccccc2)C1=O`, 105% (inactive). In the case of `COc1cc(-c2noc(C[C@@H](NC(=O)OCc3ccccc3)C(C)C)n2)cc(OC)c1OC`, the growth was 88.5% (inactive). Under `O=C(/C=C/C(=O)c1ccccc1)c1ccccc1` stands 107% (inactive). Regarding `N#Cc1nn(-c2ccccn2)c(N)c1C#N`, the growth was 116% (inactive). Under `CCN(CC)c1ccc2c(c1)OS(=O)(=O)N=C2` stands 111% (inactive); under `CCCCOc1nc2ccccc2cc1/C=C/c1cc(/C=C/c2cc3ccccc3nc2OCCCC)n(-c2ccccc2)n1`, 104% (inactive).

`CCN1CCN(c2cc(C)c3cc(NC(=O)c4ccc(OC)c(OC)c4)ccc3n2)CC1`: the growth is 1.89% (active). `Cc1ccc(S(=O)(=O)NCCCNc2nccc(-c3c(-c4ccccc4)nc4sccn34)n2)cc1`: the growth was 53.8% (inactive). Then `COc1ccc(C(=O)/C=C/c2cc3c(c(OC)c2)OCC(=O)N3)cc1`, with 42.3% (inactive). Then `OCCN1CCN(CCCN2c3ccccc3Sc3ccc(C(F)(F)F)cc32)CC1`, with -47.1% (active); and `CC(C)C(=O)Nc1ccc(-c2nc(-c3cccc(OCCN4CCOCC4)c3)c(-c3ccnc(Br)c3)[nH]2)cc1`, with 23.2% (inactive). Regarding `CCN(CCO)CCCOc1ccc2c(Nc3cc(CC(=O)Nc4cccc(F)c4)[nH]n3)ncnc2c1`, the growth was 36.7% (inactive).

Consider `O=C(CSc1nnc(-c2ccc(Cl)cc2)n1-c1ccccc1)Nc1ccc(F)cc1`, for which the growth was 91.8% (inactive). As to `CCCCCCCCCCCCCCCCCCNC(=O)[C@H]1CSC(c2ccc(OC)cc2O)N1` (stereo partly specified), the growth is 115% (inactive). Then `O=C(NC(Cc1ccc(O)cc1)C(=O)N=Nc1c(O)[nH]c2ccccc12)c1ccccc1` (stereo unspecified), with 109% (inactive); and `COc1ccc(-c2cnnn2-c2cc(OC)c3c(c2)OCO3)cc1`, with 40.9% (inactive); and `O=C(/C=C/C=C/c1ccc2c(c1)OCO2)N/N=C\c1ccc(O)cc1O`, with -2.83% (active).

For `COc1ccccc1CNCCCCCCCCCCCCN1C(=O)c2ccc3c4c(ccc(c24)C1=O)C(=O)N(CCCCCCCCCCCCNCc1ccccc1OC)C3=O`, the growth is -8.04% (active). On to `Cc1c(C(N)=O)sc2ncn(Cc3ccccc3)c(=O)c12`, for which the growth is 99% (inactive).

As to `CNC(=O)c1cc(-c2ccc(NC(=S)Nc3cccc(C(F)(F)F)c3)cc2)nc2cccnc12`, the growth is 47.9% (inactive). Under `CCOC(=O)c1c2c(n3ccc(NC(=O)CCN4CCCCC4)cc13)C(=O)c1ncccc1C2=O` stands 83.1% (inactive); under `COc1ccc(NC(=S)Nc2ccccn2)cc1`, 104% (inactive); under `O=C(O)/C=C\C(=O)N1C/C(=C\c2ccccc2Cl)C(=O)/C(=C/c2ccccc2Cl)C1`, -75.2% (active). Under `CN(C)CCOC(=O)Nc1ccc(Cc2ccc(NC(=O)OCCN(C)C)cc2)cc1` stands 40.4% [100 µM] (inactive). `COc1cc(O)c2c(=O)c3c(CC=C(C)C)cc(OC)c(O)c3oc2c1`: the growth was 64.6% (inactive). With `Cc1c(F)cccc1NC(=O)c1sc2nc3c(cc2c1N)CCCCC3`, the growth was 14.8% (inactive).
